Assay results as given in PubChem BioAssay AID1455 (National Center for Advancing Translational Sciences (NCATS), 2008).
Records with an inconclusive call do not appear. Calls of active or inactive are those of the source. Calls come from the whole dose curve; as a rule, active = well fitted inhibition curve with a large enough effect; inconclusive = small, poorly fitted or top-dose-only effect; inactive = no such curve, though single readings can be large or run the other way.

Molecular target: Ubiquitin carboxyl-terminal hydrolase 2 (Homo sapiens) (UniProt O75604)
Assay: Confirmation Concentration-response Assay for Inhibitors of Ubiquitin-specific Protease USP2a
Settings: USP2 core, Ub-PLA2 coupled fluorescence, NBD C6-HPC
From the text: NIH Molecular Libraries Screening Centers Network [MLSCN] NIH Chemical Genomics Center [NCGC] MLSCN Grant: XO1-MH079852-01 PI Name: Nicholson, Ben. Progenra Inc, Malvern, PA NCGC Assay Overview: Homeostasis of cellular proteins is maintained through a combination of synthesis and degradation. The pathway that accounts for the majority of protein degradation is the ubiquitin-proteasomal pathway. Ubiquitin (Ub) is highly conserved in all cells and the generation of a multi-Ub chain typically targets proteins for degradation by the proteasome. However, ubiquitination is highly reversible and dynamic. […] Thus, this coupled assay gives a fluorescent read-out, which is generated through the cleavage of the PLA2 reporter enzyme. […]
NCGC Assay Protocol Summary: The assay buffer, prepared fresh at the day of the assay, contains 20mM Tris-HCl pH 8.0, 2mM CaCl2, 2mM beta-Mercaptoethanol, 0.1% DMSO. […] Plates were read immediately (0 Hour) on an Envision (Perkin Elmer) plate reader using the following wavelengths Ex 460nm /Em 535nm. Then, the assay plates were incubated for 2.5 hours and read again on the Envision using the same settings Data were normalized to the to AC100 inhibition (NEM). Concentration-response curves were fitted to the normalized data and the concentration-response curves were then classified based on curve quality (r2), response magnitude and degree of measured activity. […]

Sequence of Ubiquitin carboxyl-terminal hydrolase 2 (Homo sapiens) (O75604 whole entry, looked up): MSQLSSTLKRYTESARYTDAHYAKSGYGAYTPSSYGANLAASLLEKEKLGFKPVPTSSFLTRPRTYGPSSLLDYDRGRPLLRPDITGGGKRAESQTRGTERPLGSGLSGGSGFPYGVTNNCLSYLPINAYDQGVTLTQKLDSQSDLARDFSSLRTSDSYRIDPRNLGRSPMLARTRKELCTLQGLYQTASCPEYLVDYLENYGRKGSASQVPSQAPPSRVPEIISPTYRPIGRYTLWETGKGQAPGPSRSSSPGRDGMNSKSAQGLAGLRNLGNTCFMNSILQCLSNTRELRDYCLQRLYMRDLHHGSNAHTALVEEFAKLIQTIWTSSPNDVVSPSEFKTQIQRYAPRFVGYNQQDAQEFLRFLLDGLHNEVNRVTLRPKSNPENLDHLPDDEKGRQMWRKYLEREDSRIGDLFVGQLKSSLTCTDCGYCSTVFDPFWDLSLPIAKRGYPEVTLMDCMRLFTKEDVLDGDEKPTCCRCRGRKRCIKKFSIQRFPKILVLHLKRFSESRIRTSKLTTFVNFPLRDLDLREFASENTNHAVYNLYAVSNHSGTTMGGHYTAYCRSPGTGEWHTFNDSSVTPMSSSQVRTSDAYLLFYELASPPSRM

## Cc1ccc2scc(N3CCN(C)CC3)c(=O)c2c1
  Potency: 12.6 µM (active)
